# Laboratory results reported in PubChem BioAssay AID588814 (The Scripps Research Institute Molecular Screening Center, 2011).
# About 1,200 (0.33%) of roughly 360,000 compounds were called active. Many of the other results were omitted from the sample, so actives are more common in it than they were. Unmarked numbers belong to inactive results.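 The calls were made as follows: active = activation above the run's mean compound activation plus 3 SD (cut at about 16% in these data); inactive = the rest.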
# Target: Muscarinic acetylcholine receptor M1 (Homo sapiens) (UniProt P11229)
# Sequence (P11229 whole entry, looked up): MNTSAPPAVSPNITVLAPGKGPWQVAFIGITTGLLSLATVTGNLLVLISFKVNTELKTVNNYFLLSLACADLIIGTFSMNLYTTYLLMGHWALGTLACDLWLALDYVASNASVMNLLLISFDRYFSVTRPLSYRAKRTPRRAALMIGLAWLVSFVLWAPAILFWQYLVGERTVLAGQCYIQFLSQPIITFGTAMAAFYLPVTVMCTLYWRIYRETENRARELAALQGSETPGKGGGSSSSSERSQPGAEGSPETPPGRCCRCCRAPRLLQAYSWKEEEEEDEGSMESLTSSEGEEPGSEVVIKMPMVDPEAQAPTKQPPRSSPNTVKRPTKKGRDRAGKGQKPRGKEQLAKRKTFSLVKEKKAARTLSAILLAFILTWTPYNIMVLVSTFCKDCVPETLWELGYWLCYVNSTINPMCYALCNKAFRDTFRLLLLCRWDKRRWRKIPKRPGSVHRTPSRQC
# Test: CHRM1 activation via calcium signal – Fluo-8 calcium fluorescence, CHO-K1 cells, HTS, primary screen (AID 588814);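 also: peak over basal fluorescence ratio within a 140 s kinetic read after compound addition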
# Conditions: CHO-K1 hM1, Fluo-8 calcium fluorescence, agonist mode; at 3 µM; active compounds read high; 0% DMSO, 100% acetylcholine EC100
row,Structure (SMILES),activation
1,C=CCn1c(SCc2c(C(=O)OC)sc(N)c2C(=O)OC)nnc1-c1ccc(Cl)cc1,0%
2,CC(C)(CNC(=O)Cc1ccc(Cl)cc1Cl)N1CCOCC1,-10.7%
3,CC1(C)CCc2nc(SCc3ccccc3)c(C#N)cc2C1,-1.01%
4,Cc1ccc(NS(=O)(=O)c2cc3c(cc2C)NC(=O)CO3)cc1,1.51%
5,CCC(C(=O)Nc1ccc(C(C)C)cc1)c1ccccc1 (configuration not stated),29.4% (active)
6,COc1ccc(C(=O)CN2C(=O)NC(C)(c3ccc(C)cc3)C2=O)cc1OC (configuration not stated),16.2% (active)
7,Cc1cc2nc3c(=O)n(Cc4ccccc4)c(=O)[nH]c3nc2cc1N,24.8% (active)
8,COc1ccc(C)cc1-n1nnnc1SCc1nc2ccccc2c(=O)[nH]1,16.2% (active)
9,CSc1nc2nc(-c3cccc(C(F)(F)F)c3)ccn2n1,-3%
10,O=C1COc2ccc(C(=O)CSc3ccc(Br)cc3)cc2N1,0.13%
11,Cc1ccc(-c2nn(-c3ccccc3)cc2C(=O)NC2CCC(O)CC2)cc1 (configuration not stated),0.01%
12,O=C(c1cnccn1)N1CCN(S(=O)(=O)c2cccc(Cl)c2)CC1,-0.88%
13,CCOC(=O)N(Cc1ccccc1)C1CC1,-2.66%
14,COc1cccc(C=CC(=O)C=CC=Cc2ccccc2)c1,-0.1%
15,COCCCNc1nc2c(-c3cccc(C)c3)nnn2c2ccc(Cl)cc12,-3.36%
16,O=C(/C=C(O)/C=C/c1ccc(O)cc1)/C=C/c1ccc(O)cc1,30% (active)
17,Cc1ccc(S(=O)(=O)Oc2ccc(/C=N/NC(=O)c3c(Cl)cnn3C)cc2)cc1,-4.49%
18,Cc1c(C(=O)NCc2ccc(C#N)cc2)sc(=O)n1Cc1ccc(C(=O)N(C)C)cc1,-5.38%
19,CC(Oc1ccc2ccccc2c1)C(=O)NNC(=S)NC(=O)c1ccco1 (configuration not stated),51.6% (active)
20,NS(=O)(=O)c1ccc(NC(=O)COC(=O)c2ccco2)cc1,-0.06%
21,CC(NC(=O)CSc1nc2c(cc1C#N)CN(C)CC2)c1ccccc1 (configuration not stated),18.6% (active)
22,Cc1ccc2oc(=O)ccc2c1,-4.21%
23,CC1Cc2ccccc2N1CC(=O)Nc1ccc2c(c1)OC(F)(F)O2 (configuration not stated),-7.22%

row,Structure (SMILES),activation
1,Cc1ccc(C(=O)NC2CCN(C(=O)Nc3ccccc3Cl)CC2)cc1,-1.42%
2,CCCc1ccc(OCC(=O)NNC(=S)NC(=O)c2ccco2)cc1,4.47%
3,CCN1CCc2nc(NC(=O)c3cc(F)c(F)cc3Cl)sc2C1,-7.11%
4,CCOc1ccc(NS(=O)(=O)c2ccc(C(=O)NC3CCN(Cc4ccccc4)CC3)cc2)cc1,-4.76%
5,CCN(CC)c1ccc2oc(=O)c(C)nc2c1,49% (active)
6,Cc1onc(-c2ccccc2)c1C(=O)N1CCN(S(=O)(=O)c2ccccc2C(F)(F)F)CC1,-3.88%
7,O=C1C(=O)N(CC2COc3ccccc3O2)c2ccccc21 (configuration not stated),39.1% (active)
8,CN(CC(=O)NCCc1ccc(S(N)(=O)=O)cc1)CC(=O)Nc1ccc(Cl)cc1,-1.41%
9,Cc1ccc(CN2C(=O)N/C(=C/c3cc(C)n(-c4ccccn4)c3C)C2=O)cc1,-1.17%
10,CC(=O)Nc1cccc(-c2ccnc3c2CC(C)(C(=O)NCc2ccccc2)O3)c1 (configuration not stated),-0.77%
11,CC(C)(C)OC(=O)NC(Cc1ccccc1)C(=O)NC(CSC1CCCCO1)C(=O)NN (configuration not stated),-3.12%
12,COc1cc(OC)cc(C(=O)N[C@H](C(=O)OCC(=O)NC(C)c2ccccc2)C(C)C)c1 (some centres not stated),18.7% (active)
13,CN(C(=O)CN1C(=O)NC(C)(CCc2ccccc2)C1=O)c1ccccc1 (configuration not stated),-0.73%
14,Cn1cc(C2OC(=O)c3ccccc32)c2ccccc21 (configuration not stated),0.52%
15,COC(=O)c1cc(C(=O)NC(C)C2CC3CCC2C3)cc([N+](=O)[O-])c1 (configuration not stated),-7.37%
16,CC(C)Cn1c(CCC(=O)O)ccc1-c1cccs1,-4.32%
17,COc1cc(OC)cc(C(=O)NC(C(=O)N2CCC2)C(C)C)c1 (configuration not stated),-2.4%
18,CCS(=O)(=O)n1nc(-c2ccccc2)nc1SCc1ccccc1,-2.07%
19,CC(=NNC(=O)c1ccncc1)c1ccc(Cl)c(Cl)c1,-2.06%
20,Cc1ccc(-c2nnc(C)c(N3CC(C)OC(C)C3)n2)cc1 (configuration not stated),-3.38%
21,COc1cc(NC(=O)CN2C(=O)NC(C)(c3ccc(OC(F)F)cc3)C2=O)cc(OC)c1OC (configuration not stated),5.37%
22,O=C(N/N=C/c1ccsc1)c1cc(O)cc(O)c1,-1.35%
23,CCCc1cc(=O)[nH]c(SCC(=O)Nc2ccc(S(=O)(=O)N3CCCC3)cc2)n1,-4.58%

row,Structure (SMILES),activation
1,Cc1ccc(SCC(=O)Nc2nncs2)cc1,0.6%
2,O=C(CSc1nnc2c(n1)[nH]c1ccccc12)NC1CCCCC1,-3.41%
3,CC(Oc1ccccc1)C(=O)Nc1oc(-c2ccco2)c(-c2ccco2)c1C#N (configuration not stated),-4.2%
4,Cc1[nH]c2ccccc2c1C(=O)COC(=O)c1c(-c2ccccc2)noc1C,-5.12%
5,COc1ccc(C(=O)NC(=S)NNC(=O)CCc2ccccc2)cc1,34.7% (active)
6,NS(=O)(=O)c1ccc(NC(=O)COC(=O)CCc2c[nH]c3ccccc23)cc1,-0.53%
7,CCOc1ccc(S(=O)(=O)N2CCC(C(=O)NCC(=O)Nc3cccc(Cl)c3C)CC2)cc1,-2.79%
8,Cc1ccc(S(=O)(=O)N2CCN(C(=O)CN3C(=O)NC(C)(c4ccc(Cl)cc4)C3=O)CC2)c(C)c1 (configuration not stated),-3.67%
9,CCCN(C(=O)c1nc2nccc(C)n2n1)c1c(N)n(Cc2ccccc2)c(=O)[nH]c1=O,-3.03%
10,CCCCNC(=O)CCn1c(=O)c2ccccc2n(Cc2cc(C)ccc2C)c1=O,-4.41%
11,O=C(NCCCN1CCCC1=O)C(=O)NCC1OCCN1S(=O)(=O)c1ccc(Br)cc1 (configuration not stated),-4.08%
12,CC(=O)OC(C)C[N+](C)(C)C (configuration not stated),115% (active)
13,CCOC(=O)C1(Cc2cccc(OC)c2)CCCN(S(=O)(=O)c2cccnc2)C1 (configuration not stated),-1.49%
14,O=C1C(=O)N(c2ccccc2)c2ccccc21,13.1%
15,O=C(NNC(=S)NCc1ccccc1)c1ccc(OC(F)F)cc1,-4.38%
16,NC(=O)c1ccc(NC(=O)COC(=O)c2c3c(nc4ccccc24)/C(=C\c2ccc4c(c2)OCO4)CCC3)cc1,38.3% (active)
17,CCc1ccc2oc(-c3ccc(N)cc3)nc2c1,6.55%
18,COc1ccc(OC)c(NC(=O)CN(Cc2ccc(Cl)cc2)S(C)(=O)=O)c1,-5.87%
19,O=C(NCCc1c[nH]c2ccccc12)C1CCN(Cc2ccc(Br)cc2)CC1,-4.6%
20,Cc1cc(N/C=C\C(=O)c2ccc(Cl)c(Cl)c2)no1,-3.12%
21,COC(=O)c1ccc(CNC(=O)C2CCC(=O)N(Cc3cccc(F)c3)C2)cc1 (configuration not stated),-0.82%
